Compounds without any hit were thinned out: in the full panel of roughly 83,000, 20% have a hit.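 Single-dose data. Exposure time 48 hours. Values below 10 considered active.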 Unmarked numbers belong to inactive results. The source made the active and inactive calls.

The first assay deals with BT-549 breast. The assay is described as follows: NCI-60 one-dose screen, 48 h (100 = growth as untreated, 0 = no growth, -100 = all killed). The note with it: 10 µM unless noted.
`COc1cc(-c2nc3cc(Cl)c(Cl)cc3[nH]2)ccc1OCC(=O)N=Nc1c(O)[nH]c2ccc([N+](=O)[O-])cc12`: the growth was 98.8%.

As to `CCOC(=O)c1cc2c(=O)oc3ccccc3c2oc1=O`, the growth is 99.4%. As to `c1cc2[nH]ncc2cc1-c1nc2ccc3[nH]ncc3c2c2c1CCCC2`, the growth is 12%. `Cc1cccc2c1NC(=O)C2(c1ccc(O)cc1)c1ccc(O)cc1`: the growth is -35.9% (active).

As to `CCOC(=O)C(=Cc1cccc(Cl)c1)C(=O)OCC`, the growth is 42.6%.

For a further assay, the system named is MDA-MB-435 melanoma. The description is as above. Particulars: 10 µM unless noted.
In the case of `O=C(Cn1c(-c2ccc([N+](=O)[O-])cc2)nc2ccccc21)NNC(=O)c1cccnc1`, the growth is 86.2%. With `O=C(Cn1cc(CN2C(=O)c3ccccc3S2(=O)=O)nn1)Nc1nc2ccccc2s1`, the growth was 112%.

With `CCN1CC(=O)N(/N=C2\C(=O)Nc3ccccc32)C1=S`, the growth is 98.2%. Turning to `O=C1NCCC12CCN(c1c(Cl)cncc1-c1ccc(O)cc1)CC2`, the growth was 100%. With `COP(=O)(OC)C(C)(C)CC(=O)CC(C#N)(C#N)C(C#N)C#N`, the growth is 104%. Same read-out and setting: then `COc1ccc(-c2nc3c(c(-c4ccccc4)nn3-c3ccccc3)c(-c3ccc(N4CCN(C)CC4)cc3)c2C#N)cc1`, with 93.9%. As for `C#Cc1cccc(Nc2ncnc3ccc(-c4cncc(NS(C)(=O)=O)c4)cc23)c1`, the growth was 44.8%. For `Cc1ccc(Sc2nnc(/N=C3\C(=O)Nc4ccccc43)s2)cc1`, the growth is 103%.

For the molecule `CN(C)c1ccc(/C=C/C(=O)c2ccc(-n3cc(CN4CCN(c5cc6c(cc5F)c(=O)c(C(=O)O)cn6C5CC5)CC4)nn3)cc2)cc1`, the growth is 64.7%. For `CCOC(=O)CSc1ncnc2c1c(-c1ccccc1)c(-c1ccccc1)n2-c1ccc(C)cc1`, the growth is 74.2%.

As for `O=C(CCCCCCN1CC(=O)N2[C@H](c3cc(Br)cs3)c3[nH]c4ccccc4c3C[C@H]2C1=O)NO`, the growth was 22.6%. Turning to `Cn1c(O)c(C=NCCN=Cc2c(O)n(C)c(=O)n(C)c2=O)c(=O)n(C)c1=O`, the growth is 93.7%. Take `C/C(Nc1ccc(Cl)c(Cl)c1)=C1\CCOC1=O`: the growth was 82.5%. Take `C=C1C(=O)O[C@H]2[C@H]1CC/C(COC(=O)CCSCCC(=O)OC/C1=C/CC[C@@]3(C)O[C@H]3[C@H]3OC(=O)C(=C)[C@@H]3CC1)=C\CC[C@@]1(C)O[C@@H]21`: the growth was 8.02% (active). With `Cc1ccc(/C=N/Nc2nc(Nc3ccccc3)nc(-n3nc(C)cc3C)n2)cc1`, the growth is 41.8%. Turning to `O=C(CCc1nnc(Cn2cnc3nc[nH]c3c2=O)o1)c1nc2ncccc2[nH]1`, the growth is 99.5%. Take `O=C1NC(=O)c2c1c1c3ccccc3ccc1c1[nH]c3ccc(Br)cc3c21`: the growth was 14%. With `Nc1nc(=S)c2ncn(C3OC(COP(=O)(O)O)C(O)C3O)c2[nH]1` (stereo unspecified), the growth is 15.5%. Same read-out and setting: then `CC12CCC3c4ccccc4CCC3(CO1)C2` (stereo unspecified), with 107%; and `O=Cc1ccc([N+](=O)[O-])s1`, with 110%. With `CC(C)c1ccc(COCc2cc(CN3CCCC3)c(O)c3ncccc23)cc1`, the growth is 20.2%. For the molecule `COCCNC(=O)c1ccc(-c2nc3ccc4[nH]ncc4c3c3c2CCCC3)cc1`, the growth is 16.4%. Consider `C/C(=N/O)c1ccc(F)cc1`, for which the growth is 112%. In the case of `COc1ccc2nc(NC(=O)CSc3nnc4n3S(=O)(=O)c3ccccc3N4C)sc2c1`, the growth was 113%.

For the molecule `CN(Cc1ccc(C(F)(F)F)cc1)CC(O)C(=O)Nc1ccc(Cl)cc1` (stereo unspecified), the growth is -4.56% (active). For `Cc1ccc2c3c(c(=O)[nH]c2c1)C1(C(C#N)=C(N)O3)c2cc(Br)ccc2-c2ccc(Br)cc21`, the growth was 42.8%. For `CC1(C)CC[C@]2(c3nnc(-c4ccncc4)o3)CC[C@H]3C(=CC[C@H]4[C@@]3(C)CC[C@H]3C(C)(C)C(=O)CC[C@]43C)[C@@H]2C1`, the growth was 78.2%. Still for that read-out and setting: the same measure for `C=C(C)[C@@H]1CC[C@]2(C(=O)N3CCN(C)CC3)CC[C@]3(C)[C@H](CC[C@@H]4[C@@]5(C)CC(=C/c6ccncc6)/C(=N/O)C(C)(C)[C@@H]5CC[C@]43C)[C@@H]12`: 86.6%; for `Oc1ccc(CCn2c(O)c(/C=C3\CN=c4ccccc4=N3)sc2=S)cc1`: 70.6%; for `CCNC(=O)c1[nH]cc(-c2ccccc2)c1-c1cc(OC)c2c(c1OC)OCO2`: 103%. With `C[C@]12C=CC(=O)C=C1CCC1C2[C@@H](O)C[C@@]2(C)C1CC[C@]2(O)C(=O)COC(=O)CCC(=O)O` (stereo partly specified), the growth was 99.9%.

The record behind these values is PubChem BioAssay (NCI).
